These results are taken from PubChem BioAssay (NCATS).

SMILES strings stand for the structures. Several values for one entry are separate records, joined by “and”; a condition that tells them apart may be missing. Identical values can stand only once. Results filed as inconclusive are left out. More than one record can exist for a structure, and the calls need not agree. Activity calls are given as the source filed them. Unless noted, the call rests on the fitted dose curve; in most records, active means well fitted curve in the direction sought with a large enough effect; inconclusive means small, poorly fitted or top-dose-only effect, or another doubt; inactive means no such curve, though single readings can be large; an effect the other way counts as inactive or inconclusive.

Assay [1] in a line: Quantitative high throughput screen for delayed death inhibitors of the malarial parasite plastid, 96 hour incubation (AID 488745). Further: nearly all actives have a fitted effect of over 70% in size. Further: potency means the concentration at half of the fitted maximal effect. Put shortly:
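Readout is firefly luciferase luminescence from an integrated reporter in P. falciparum; lower signal marks inhibited growth. Cultures at 2% hematocrit and 0.1% parasitemia were treated with compound across two generations (96 h, 37 C, 5% CO2).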

Assay [2] in a line: Quantitative high throughput screen for delayed death inhibitors of the malarial parasite plastid, 48 hour incubation (AID 488752). Further: on the % scale 0 is the no-effect control and ±100 the full control effect; nearly all actives have a fitted effect of over 65% in size. The method in brief: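 First, compound was pinned into RPMI 1640 medium containing 0.5% Albumax. Next, reporter-parasite-infected erythrocytes were added to 2% hematocrit and 0.1% parasitemia. After 48 h at 37 C under 5% CO2, luciferase detection reagent was added and luminescence read.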

Assay [3] has as its target M-phase phosphoprotein 8 (Homo sapiens) (UniProt Q99549). The assay can be described thus: qHTS Validation Assay for Inhibitors for MPP8 Chromodomain Interactions with Methylated Histone Tails (AID 488949). Further: nearly all actives have a fitted effect of over 55% in size. Further: potency means the concentration at half of the fitted maximal effect. The method in brief:
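AlphaScreen read-out: streptavidin donor and nickel chelate acceptor beads (final 10 ug/mL), 30 min in the dark at RT. Complex of 50 nM MPP8 and 50 nM b-H3(1-18)K9me3 peptide had been exposed to compounds for 30 min beforehand.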
A general note: In qHTS, concentration-response curves come from the screen itself.

Assay [4] concerns the target Transient receptor potential cation channel subfamily V member 1 (Homo sapiens) (UniProt Q8NER1). Briefly: HTS Assay for Compounds that Act as Enhancers of the Vanilloid Receptor 1 (AID 488979). Further: 0% is about no effect. The method in brief:
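TRPV1-expressing cells loaded with Fluo-8 calcium dye; compounds added and calcium influx read kinetically for 3 min (agonist phase), then capsaicin at EC20 added and read 2 min more for enhancement. Fluorescence ex 480/em 520 nm.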

Assay [5] concerns the target Thyrotropin receptor (Homo sapiens) (UniProt P16473). The assay can be described thus: qHTS Assay for Antagonists of the Thyroid Stimulating Hormone Receptor (AID 488980). Further: series mostly up to about 58 µM; 0% is about no effect. The method in brief:
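TSHR-HEK293 cells; 70 uM RO 20-1724 PDE inhibitor; compound + EC80 TSH (4 nM final); anti-cAMP cryptate antibody/cAMP-d2 in lysis buffer, 30 min RT; HTRF 665/620 nm read.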

In assay [6] the target is Thyrotropin-releasing hormone receptor (Homo sapiens) (UniProt P34981). Briefly: qHTS for Small Molecule Agonists and Allosteric Enhancers of Human TRH Receptor: Validation Screen for Agonists (AID 493127;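 active means calcium activation more than 3 SD above the typical response in the agonist read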;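 further: intracellular calcium rise by fluo-8 fluorescence before TRH EC20 addition; 0% is about no effect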). The note with it: TRH receptor agonist cell assay; at 2 µM; stronger effect = higher value. The method in brief: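 Compounds are added by online pintool to dye-loaded TRHR cells while fluorescence is recorded every second. A rise in calcium signal during the agonist read marks activation; a later 10 nM TRH addition (EC20) serves the separate enhancer mode.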
Sequence of Thyrotropin-releasing hormone receptor (Homo sapiens) (P34981 whole entry, looked up): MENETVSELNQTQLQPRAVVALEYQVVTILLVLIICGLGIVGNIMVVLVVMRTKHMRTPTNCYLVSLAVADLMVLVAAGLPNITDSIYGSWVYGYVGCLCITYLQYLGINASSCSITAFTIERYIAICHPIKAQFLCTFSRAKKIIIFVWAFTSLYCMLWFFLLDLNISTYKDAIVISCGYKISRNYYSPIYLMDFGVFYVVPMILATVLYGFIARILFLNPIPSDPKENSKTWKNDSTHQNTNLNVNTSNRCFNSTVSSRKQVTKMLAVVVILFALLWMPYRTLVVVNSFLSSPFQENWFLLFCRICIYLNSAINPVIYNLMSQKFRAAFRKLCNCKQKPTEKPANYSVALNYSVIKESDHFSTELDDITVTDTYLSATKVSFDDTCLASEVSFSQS

Assay [7] concerns the target Thioredoxin reductase 1, cytoplasmic (Rattus norvegicus) (UniProt O89049). The assay can be described thus: qHTS Assay for Substrates of Mammalian Selenoprotein Thioredoxin Reductase 1 (TrxR1) (AID 488772).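 Further: series mostly up to about 57 µM; 0% is about no effect; a drop in NADPH fluorescence below the no-compound background marks a TrxR1 substrate.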 The method in brief:
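In this dual-purpose format, potential substrates are identified from the first fluorescence read after selenite addition, not from the 8-minute delta. Rat enzyme is preincubated with NADPH and then with compound at ~22 deg C.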

Assay [8] has the same target. Briefly: qHTS Assay for Inhibitors of Mammalian Selenoprotein Thioredoxin Reductase 1 (TrxR1) (AID 488773). Further: nearly all actives have a fitted effect of over 40% in size. Further: potency means the concentration at half of the fitted maximal effect. Particulars: Potency: inhibition. Put shortly:
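Inhibition is scored from the loss of NADPH fluorescence between first and last reads of an 8-min kinetic run. Selenite (400 uM) was the substrate, added after 15 min compound preincubation at room temperature.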

Assay [9] has as its target Flap endonuclease 1 (Homo sapiens) (UniProt P39748). Briefly: qHTS Validation Assay for the Inhibitors of Human Flap endonuclease 1 (FEN1) (AID 488816). Further: on the % scale 0 is the no-effect control and ±100 the full control effect. Put shortly:
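Steps: add FEN1 (10 nM reagent) or buffer only; pin compounds; hold 15 min at room temperature; start with substrate, 50 nM final; read at 0 and 15 min; correct, normalize and fit a four-parameter Hill curve.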

The target in assay [10] is Chromobox protein homolog 1 (Homo sapiens) (UniProt P83916). The assay can be described thus: qHTS Validation Assay for Inhibitors of HP1-beta Chromodomain Interactions with Methylated Histone Tails (AID 488953). Further: nearly all actives have a fitted effect of over 50% in size. Further: potency means the concentration at half of the fitted maximal effect. Put shortly: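 Disruption of preformed HP1-beta:H3K9me3 peptide complexes (both 50 nM, PBS pH 7.4 with 0.01% Tween-20) is measured by AlphaScreen after 30 min compound exposure at room temperature, using streptavidin donor and nickel chelate acceptor beads at 10 ug/mL final.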

For assay [11], the target named is Methanococcus maripaludis chaperonin (MmCpn) (UniProt Q6LX38). The assay can be described thus: High-Throughput Screening for Modulators of Cytosolic Chaperonin Activity: MmCpn Primary Screen (AID 488978).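 Further: 50 nM MmCpn enzyme hydrolysing 30 µM ATP at 37 °C; 0% is about no effect.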 Put shortly:
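ADP formation read by HTRF Transcreener, 665/590 nm emission after 320 nm excitation. Enzyme: archaeal chaperonin at 50 nM final; substrate ATP 30 uM final; 10 min, 37C, after 5 min compound preincubation at RT.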

The target in assay [12] is D(1A) dopamine receptor (Homo sapiens) (UniProt P21728). The assay can be described thus: HTS Assay for Allosteric Agonists of the Human D1 Dopamine Receptor: Primary Screen for Agonists (AID 488981). Further: 0% is about no effect. Put shortly: (§1)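 Tetracycline-induced HEK293 T-REx cells force-coupled to calcium signalling were incubated overnight at 30 C and dye-loaded at room temperature. Calcium flux over 180 s after compound addition flagged agonists; a further 180 s read after EC20 dopamine flagged potentiators.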
Sequence of D(1A) dopamine receptor (Homo sapiens) (P21728 whole entry, looked up): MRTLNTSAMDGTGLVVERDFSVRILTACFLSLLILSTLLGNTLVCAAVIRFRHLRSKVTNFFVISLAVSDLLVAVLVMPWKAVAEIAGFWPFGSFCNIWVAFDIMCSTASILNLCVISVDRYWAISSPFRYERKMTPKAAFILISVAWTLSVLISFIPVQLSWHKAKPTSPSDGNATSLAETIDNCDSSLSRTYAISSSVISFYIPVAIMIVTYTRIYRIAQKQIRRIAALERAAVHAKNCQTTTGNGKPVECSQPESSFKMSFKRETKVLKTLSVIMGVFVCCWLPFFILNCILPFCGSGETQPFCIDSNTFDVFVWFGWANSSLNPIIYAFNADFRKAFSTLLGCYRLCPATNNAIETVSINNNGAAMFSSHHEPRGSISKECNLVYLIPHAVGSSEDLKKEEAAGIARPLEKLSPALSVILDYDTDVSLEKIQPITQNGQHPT

Assay [13] shares this target. The assay can be described thus: HTS Assay for Allosteric Agonists of the Human D1 Dopamine Receptor: Primary Screen for Potentiators (AID 488982). Further: 0% is about no effect. Put shortly:
as §1

For assay [14] the target is unchanged. The assay can be described thus: HTS Assay for Allosteric Agonists of the Human D1 Dopamine Receptor: Primary Screen for Antagonists (AID 488983).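 Further: calcium flux response to an EC80 dopamine challenge measured with no-wash dye; on the % scale 0 is the no-effect control and ±100 the full control effect; nearly all actives have a fitted effect of over 65% in size.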 Put shortly:
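Kinetic fluorescence at 1 cycle/sec tracked intracellular calcium in force-coupled, tetracycline-inducible HEK293 T-REx D1 cells. Loss of response to an EC80 dopamine dose, given 180 s after compound, marked antagonists.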

Assay [15] can be described thus: Validation screen for small molecules that induce genotoxicity in human embryonic kidney (HEK293T) cells expressing luciferase-tagged ELG1 (AID 493106). Further: 0% is about no effect. The method in brief: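 Cells were dispensed at 2,000 per well, then 23 nL compound or DMSO was pinned in. After 16 hr at 37 °C and 5% CO2, ONE-Glo reagent was added. Luciferase activity was measured following 30 min at room temperature.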

Assay [16] deals with ATPase family AAA domain-containing protein 5 (Homo sapiens) (UniProt Q96QE3). Briefly: Validation screen for small molecules that inhibit ELG1-dependent DNA repair in human embryonic kidney (HEK293T) cells expressing luciferase-tagged ELG1 (AID 493107).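 Further: cells co-treated with the DNA-damaging agent 5-fluorouridine alongside compound; series mostly up to about 46 µM; on the % scale 0 is the no-effect control and ±100 the full control effect; inhibitors lower the ELG1-luciferase luminescence signal; nearly all actives have a fitted effect of over 70% in size.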 The method in brief: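 Cells are dispensed in 1536-well format, then 5-fluorouridine and compound are pinned in. After a 16 hr incubation at 37 °C and 5% CO2, ONE-Glo is added and luciferase measured on a CCD imager.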
Sequence of ATPase family AAA domain-containing protein 5 (Homo sapiens) (Q96QE3 whole entry, looked up, the tested form may be a part): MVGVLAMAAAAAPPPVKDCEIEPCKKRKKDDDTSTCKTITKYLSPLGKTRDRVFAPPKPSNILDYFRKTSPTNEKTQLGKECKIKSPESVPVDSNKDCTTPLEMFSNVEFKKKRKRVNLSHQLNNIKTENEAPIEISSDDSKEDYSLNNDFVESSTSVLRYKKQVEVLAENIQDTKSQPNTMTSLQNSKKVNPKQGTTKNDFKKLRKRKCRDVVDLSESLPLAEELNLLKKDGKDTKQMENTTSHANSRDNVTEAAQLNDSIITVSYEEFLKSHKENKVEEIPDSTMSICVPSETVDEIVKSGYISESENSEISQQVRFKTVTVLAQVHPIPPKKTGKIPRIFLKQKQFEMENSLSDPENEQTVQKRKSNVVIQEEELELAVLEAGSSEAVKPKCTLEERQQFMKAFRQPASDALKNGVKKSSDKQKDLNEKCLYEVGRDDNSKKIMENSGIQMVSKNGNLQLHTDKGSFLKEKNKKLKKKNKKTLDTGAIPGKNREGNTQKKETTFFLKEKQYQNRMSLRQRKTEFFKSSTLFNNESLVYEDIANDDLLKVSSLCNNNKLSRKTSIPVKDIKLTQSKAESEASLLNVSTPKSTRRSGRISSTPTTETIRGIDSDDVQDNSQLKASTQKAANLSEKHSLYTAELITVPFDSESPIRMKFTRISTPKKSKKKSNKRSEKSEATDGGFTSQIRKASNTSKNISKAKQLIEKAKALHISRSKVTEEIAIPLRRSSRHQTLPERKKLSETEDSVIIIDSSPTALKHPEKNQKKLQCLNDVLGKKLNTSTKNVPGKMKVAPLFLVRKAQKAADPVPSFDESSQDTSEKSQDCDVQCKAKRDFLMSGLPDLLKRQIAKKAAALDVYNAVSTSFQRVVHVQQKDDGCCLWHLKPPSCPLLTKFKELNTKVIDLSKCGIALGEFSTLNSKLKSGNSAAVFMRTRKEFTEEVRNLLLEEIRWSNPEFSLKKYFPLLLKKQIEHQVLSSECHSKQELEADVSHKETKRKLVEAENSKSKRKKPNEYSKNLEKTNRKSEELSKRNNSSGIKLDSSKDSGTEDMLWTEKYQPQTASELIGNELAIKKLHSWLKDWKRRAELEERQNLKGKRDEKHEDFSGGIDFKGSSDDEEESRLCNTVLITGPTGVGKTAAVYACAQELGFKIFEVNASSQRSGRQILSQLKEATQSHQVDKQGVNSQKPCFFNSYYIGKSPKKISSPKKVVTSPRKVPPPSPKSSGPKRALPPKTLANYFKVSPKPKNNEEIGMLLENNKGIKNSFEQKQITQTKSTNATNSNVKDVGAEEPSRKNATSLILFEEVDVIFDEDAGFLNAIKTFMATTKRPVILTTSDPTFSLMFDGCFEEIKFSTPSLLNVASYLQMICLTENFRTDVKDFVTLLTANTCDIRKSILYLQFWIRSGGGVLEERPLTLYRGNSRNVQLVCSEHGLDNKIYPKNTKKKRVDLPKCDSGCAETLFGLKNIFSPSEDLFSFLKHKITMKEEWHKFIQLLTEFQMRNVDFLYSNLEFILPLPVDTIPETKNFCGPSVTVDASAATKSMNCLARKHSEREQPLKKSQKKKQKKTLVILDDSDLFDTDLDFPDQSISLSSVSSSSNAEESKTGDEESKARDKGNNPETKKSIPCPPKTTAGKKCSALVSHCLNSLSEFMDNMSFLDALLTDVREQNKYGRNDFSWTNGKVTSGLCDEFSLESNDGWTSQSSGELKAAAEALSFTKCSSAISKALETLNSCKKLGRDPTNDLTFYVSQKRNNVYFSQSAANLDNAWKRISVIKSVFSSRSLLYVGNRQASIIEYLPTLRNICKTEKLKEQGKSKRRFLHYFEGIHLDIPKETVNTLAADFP

Assay [17] is described as follows: qHTS for Inhibitors of Cell Surface uPA Generation: Validation Assay (AID 493164).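 Further: RAW 264.7 macrophage cells exposed to compound for 18 h; 0% is about no effect.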 Put shortly: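 ATP-Lite luminescence read-out: ATP remains high when uPA activity-dependent LF translocation into the cytoplasm is blocked. RAW 264.7 cells, 18 h compound exposure at 37 C; 7-point titration, 2.45 nM to 38.3 uM final.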
The nature of assay [18]: Nrf2 qHTS screen for inhibitors: Validation (AID 493153; active means well fitted inhibition curve with a large enough effect in the main read-out, with a control signal flat, not every such curve was filed as active). Particulars: Potency: luciferase luminescence; viability change: measured here: cytotoxicity max response. Put shortly: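 A549 ARE_Fluc, 5% FBS OPTI-MEM; cpd titration, 18-24 h, 37°C/5% CO2. Read 1: CellTiter-Fluor (Ex 405/Em 525), cytotox. Read 2: luciferase lum, Nrf2 activity.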
Assay [19] concerns the target ATP-dependent 6-phosphofructokinase (Trypanosoma brucei brucei) (UniProt O15648). Briefly: qHTS Assay to Find Inhibitors of T. brucei phosphofructokinase: hit validation (AID 492961).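 Further: luminescence reports ADP formed as PFK phosphorylates fructose-6-phosphate with ATP; series mostly up to about 51 µM; on the % scale 0 is the no-effect control and ±100 the full control effect.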 The method in brief: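 Percent activity derived from corrected luminescence, normalized between 0x and 1x enzyme controls, then fitted to concentration-response curves. Conditions: 1.25 nM PFK, 0.1 mM ATP, 0.5 mM F6P, 45 min RT.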

Sequence of Thioredoxin reductase 1, cytoplasmic (Rattus norvegicus) (O89049 whole entry, looked up): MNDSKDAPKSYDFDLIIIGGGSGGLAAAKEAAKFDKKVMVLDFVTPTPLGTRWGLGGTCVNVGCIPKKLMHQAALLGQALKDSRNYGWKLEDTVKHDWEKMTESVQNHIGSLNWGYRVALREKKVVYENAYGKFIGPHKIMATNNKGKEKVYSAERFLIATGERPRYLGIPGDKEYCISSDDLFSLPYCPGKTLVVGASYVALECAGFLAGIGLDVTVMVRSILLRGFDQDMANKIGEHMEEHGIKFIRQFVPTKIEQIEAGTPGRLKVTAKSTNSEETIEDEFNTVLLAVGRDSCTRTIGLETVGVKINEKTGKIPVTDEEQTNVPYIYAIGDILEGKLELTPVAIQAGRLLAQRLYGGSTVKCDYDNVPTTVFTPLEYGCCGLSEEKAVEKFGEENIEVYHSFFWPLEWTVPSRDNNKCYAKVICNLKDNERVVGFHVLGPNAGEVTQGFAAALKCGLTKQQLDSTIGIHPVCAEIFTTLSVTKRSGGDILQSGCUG
Sequence of Flap endonuclease 1 (Homo sapiens) (P39748 whole entry, looked up): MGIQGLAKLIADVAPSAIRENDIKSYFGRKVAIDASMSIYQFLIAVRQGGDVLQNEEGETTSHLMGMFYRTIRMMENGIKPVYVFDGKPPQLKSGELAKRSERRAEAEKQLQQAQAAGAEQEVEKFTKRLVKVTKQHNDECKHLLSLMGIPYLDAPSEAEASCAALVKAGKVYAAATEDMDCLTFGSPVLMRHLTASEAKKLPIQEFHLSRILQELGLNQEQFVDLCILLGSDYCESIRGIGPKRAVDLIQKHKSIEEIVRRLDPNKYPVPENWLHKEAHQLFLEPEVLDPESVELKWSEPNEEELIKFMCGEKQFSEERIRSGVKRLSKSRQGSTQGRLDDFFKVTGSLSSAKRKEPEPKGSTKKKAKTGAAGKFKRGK
Sequence of Transient receptor potential cation channel subfamily V member 1 (Homo sapiens) (Q8NER1 whole entry, looked up): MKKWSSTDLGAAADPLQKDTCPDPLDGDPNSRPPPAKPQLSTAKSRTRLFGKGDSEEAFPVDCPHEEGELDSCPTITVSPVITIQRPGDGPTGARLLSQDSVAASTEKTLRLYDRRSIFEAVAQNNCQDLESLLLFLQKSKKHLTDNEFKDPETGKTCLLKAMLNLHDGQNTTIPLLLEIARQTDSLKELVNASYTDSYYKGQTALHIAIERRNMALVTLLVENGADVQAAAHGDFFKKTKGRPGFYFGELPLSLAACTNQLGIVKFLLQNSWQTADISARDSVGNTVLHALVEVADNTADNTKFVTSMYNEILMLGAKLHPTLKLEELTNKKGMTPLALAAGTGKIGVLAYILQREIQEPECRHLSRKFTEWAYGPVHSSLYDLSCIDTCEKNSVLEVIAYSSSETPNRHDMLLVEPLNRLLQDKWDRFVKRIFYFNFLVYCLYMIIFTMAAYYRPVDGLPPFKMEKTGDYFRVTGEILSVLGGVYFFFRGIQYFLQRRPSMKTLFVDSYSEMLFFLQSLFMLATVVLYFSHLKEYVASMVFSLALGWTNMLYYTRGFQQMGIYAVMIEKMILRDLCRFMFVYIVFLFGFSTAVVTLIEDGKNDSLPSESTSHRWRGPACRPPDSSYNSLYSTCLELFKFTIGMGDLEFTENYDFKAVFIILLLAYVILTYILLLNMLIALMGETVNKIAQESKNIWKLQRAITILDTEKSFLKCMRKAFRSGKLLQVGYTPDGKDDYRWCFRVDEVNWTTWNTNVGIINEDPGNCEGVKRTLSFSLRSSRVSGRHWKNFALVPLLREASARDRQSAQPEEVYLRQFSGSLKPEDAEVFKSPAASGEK
Sequence of Methanococcus maripaludis chaperonin (MmCpn) (Q6LX38 1-543): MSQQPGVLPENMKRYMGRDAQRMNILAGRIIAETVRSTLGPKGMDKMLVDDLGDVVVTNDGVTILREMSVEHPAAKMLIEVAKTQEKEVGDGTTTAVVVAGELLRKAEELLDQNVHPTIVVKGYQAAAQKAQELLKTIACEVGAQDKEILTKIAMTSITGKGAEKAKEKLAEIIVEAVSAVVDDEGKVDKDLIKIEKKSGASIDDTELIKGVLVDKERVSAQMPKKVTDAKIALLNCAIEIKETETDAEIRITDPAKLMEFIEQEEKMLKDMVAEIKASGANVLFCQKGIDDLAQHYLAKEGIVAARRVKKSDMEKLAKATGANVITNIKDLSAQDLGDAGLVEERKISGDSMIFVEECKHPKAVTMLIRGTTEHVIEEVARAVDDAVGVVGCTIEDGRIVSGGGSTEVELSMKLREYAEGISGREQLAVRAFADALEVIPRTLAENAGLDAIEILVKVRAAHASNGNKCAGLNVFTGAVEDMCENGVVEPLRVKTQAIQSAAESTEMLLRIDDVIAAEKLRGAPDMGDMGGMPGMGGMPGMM

As for `CC1OC1P(=O)(O)O` (centres undefined), the Potency result in [1], in assay [2] and in [3] was “inactive” in each case. Also, the result in assay [4] and in [5] was inactive. Besides, the activation in [6] was -2.75% (inactive).

As to `N=C(N)c1ccc(CS(=O)(=O)F)cc1`, the result in [7], in [11] and in assay [17] was inactive. Besides, the Potency result in [8], in assay [9], in [3], in assay [10], in assay [12] and in assay [13] was “inactive” throughout. For the same molecule, the Potency entry in assay [14], in assay [15] and in [16] was “inactive” throughout.

Consider `Cc1[nH]c2ccc(O)cc2c1CCN`, for which the Potency entry in assay [2], in assay [8], in assay [9], in assay [3], in [12] and in [13] was “inactive” in each case. For the same molecule, the Potency entry in assay [14], in assay [16] and in [18] was “inactive” in each case. The outcome in assay [7], in [11], in assay [4] and in [17] was inactive. In addition, in assay [6], the activation was 0.812% (inactive). Besides, the viability change in assay [18] was -7.71%.

For the molecule `COc1ccc2c(c1)[C@@]13CCCC[C@H]1[C@@H](C2)NCC3`, the Potency result in assay [1], in assay [8], in assay [9], in assay [3], in [12] and in [13] was “inactive” throughout. The Potency result in [14] and in assay [16] was “inactive” each time. For the same molecule, the molecule was classed as inactive in assay [7], in assay [11], in assay [5] and in assay [17]. In addition, the activation in assay [6] is 0.0625% (inactive).

On to `Oc1ccc2c3c1O[C@H]1c4oc5ccccc5c4C[C@@]4(O)C(C2)N(CC2CC2)CCC314` (some centres undefined), for which the Potency in [1] is 7.38 µM (active). Moreover, the molecule was classed as inactive in [7], in assay [11], in assay [4] and in [17]. Besides, the Potency entry in assay [8], in assay [9], in [3], in assay [12], in [13] and in [14] was “inactive” in each case. In addition, the Potency entry in assay [15], in [16] and in assay [18] was “inactive” each time. For the same molecule, the activation in assay [6] was 1.94% (inactive). In [18], the viability change was -2.78%.

Take `NC(N)=Nc1ccc2[nH]c3c(c2c1)C[C@@]1(O)[C@H]2Cc4ccc(O)c5c4[C@@]1(CCN2CC1CC1)[C@H]3O5`: the Potency entry in [2], in assay [12], in [13], in [14] and in assay [18] was “inactive” in each case. The outcome in assay [7], in assay [11], in [4] and in assay [17] was inactive. In addition, the Potency was 26.7 µM (active) in assay [8]; 31.6 µM (active) and 2.12 µM (active) in [3]; 28.2 µM (active) in [10]. Besides, in assay [6], the activation is 0.188% (inactive). Further, in [18], the viability change was 4.74%.

With `C[N+]1(C)C2CCC1CC(OC(=O)c1c[nH]c3ccccc13)C2` (centres undefined), the result in assay [7], in [11], in assay [4] and in assay [17] was inactive. Moreover, the Potency entry in assay [8], in assay [9], in assay [12], in assay [13], in [14] and in [19] was “inactive” in each case. Besides, in assay [16], the Potency result was “inactive”. The Potency result in assay [3] was “inactive and 8.44 µM (active)”. The activation in [6] is 0.188% (inactive).
